Results published in PubChem BioAssay AID1159580 (chemical genetic matrix, 2015).
Values joined by “and” are separate entries in the source; they are usually repeats but may differ in a detail not shown here. Identical values can stand only once. Among all 5,500 compounds or so, about 2,000 (36%) were called active. Roughly 18% stayed inconclusive and do not appear here. Rule as the data show it: active = normalized growth mostly below about 0.91 (no sharp cut-off); inconclusive = no clear call, values can overlap the other calls; inactive = mostly above about 0.92. This is one part of the list.

Assay: chemical genetic growth profiling, strain panel (AID 1159580);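 also: tested at 20 µM; growth read once vehicle control cultures reached saturation at 30 °C; 1 = growth at the plate median or of vehicle wells; lower values mean less growth of the strain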
Conditions: growth OD

Measured: normalized growth

CN(C)CCCN1c2ccccc2CCc2ccccc21
inactive: S. cerevisiae deletion strains, locus YJR075W, strain HOC1, hits give low values 0.97 | S. cerevisiae deletion strains, locus YKL009W, strain mrt4, hits give low values 0.992 | S. cerevisiae deletion strains, locus YKL068W, hits give low values 0.992 | S. cerevisiae deletion strains, locus YKL085W, strain MDH1 (second series), hits give low values 0.987 | S. cerevisiae deletion strains, locus YKL085W, strain MDH1, hits give low values 0.987 | S. cerevisiae deletion strains, locus YKL160W, strain elf1, hits give low values 1 | S. cerevisiae deletion strains, locus YKR001C, strain vps1, hits give low values 0.988 | S. cerevisiae deletion strains, locus YKR026C, strain gcn3, hits give low values 1.01 | S. cerevisiae deletion strains, locus YKR091W, strain srl3, hits give low values 1.01 | S. cerevisiae deletion strains, locus YLL001W, strain dnm1, hits give low values 0.994 | S. cerevisiae deletion strains, locus YLL026W, hits give low values 0.999 | S. cerevisiae deletion strains, locus YLL041C, strain sdh2, hits give low values 1.01 | S. cerevisiae deletion strains, locus YLR027C, strain aat2, hits give low values 1 | S. cerevisiae deletion strains, locus YLR039C, strain RIC1, hits give low values 1.15 | S. cerevisiae deletion strains, locus YLR058C, strain SHM2, hits give low values 1 | S. cerevisiae deletion strains, locus YLR102C, strain apc9, hits give low values 0.984 | S. cerevisiae deletion strains, locus YLR113W, strain HOG1, hits give low values 1.01 | S. cerevisiae deletion strains, locus YLR221C, strain rsa3, hits give low values 0.98 | S. cerevisiae deletion strains, locus YLR258W, strain gsy2, hits give low values 0.989 | S. cerevisiae deletion strains, locus YLR262C, strain YPT6 (second series), hits give low values 1.04 | S. cerevisiae deletion strains, locus YLR262C, strain YPT6, hits give low values 1.25 | S. cerevisiae deletion strains, locus YLR268W, strain sec22, hits give low values 0.994 | S. cerevisiae deletion strains, locus YLR320W, strain mms22, hits give low values 0.991 | S. cerevisiae deletion strains, locus YLR330W, strain CHS5, hits give low values 1.01 | S. cerevisiae deletion strains, locus YLR342W, strain FKS1 (second series), hits give low values 0.997 | S. cerevisiae deletion strains, locus YLR342W, strain FKS1, hits give low values 1 | S. cerevisiae deletion strains, locus YLR357W, strain rsc2, hits give low values 1.01 | S. cerevisiae deletion strains, locus YLR370C, strain arc18, hits give low values 1.01 | S. cerevisiae deletion strains, locus YLR371W, strain rom2, hits give low values 0.987 | S. cerevisiae deletion strains, locus YLR384C, strain iki3, hits give low values 1.01 | S. cerevisiae deletion strains, locus YLR418C, strain cdc73, hits give low values 0.956 | S. cerevisiae deletion strains, locus YML016C, strain PPZ1, hits give low values 1.01 | S. cerevisiae deletion strains, locus YML032C, strain rad52, hits give low values 0.996 | S. cerevisiae deletion strains, locus YML120C, strain ndi1, hits give low values 0.992 | S. cerevisiae deletion strains, locus YML124C, strain tub3, hits give low values 0.996 | S. cerevisiae deletion strains, locus YMR058W, strain fet3, hits give low values 1.01 | S. cerevisiae deletion strains, locus YMR078C, strain ctf18, hits give low values 0.985 | S. cerevisiae deletion strains, locus YMR125W, strain sto1, hits give low values 1.01 | S. cerevisiae deletion strains, locus YMR129W, hits give low values 1 | S. cerevisiae deletion strains, locus YMR205C, strain PFK2, hits give low values 0.998 | S. cerevisiae deletion strains, locus YMR223W, strain ubp8, hits give low values 0.962 | S. cerevisiae deletion strains, locus YMR231W, strain pep5, hits give low values 0.998 | S. cerevisiae deletion strains, locus YMR263W, strain SAP30, hits give low values 1 | S. cerevisiae deletion strains, locus YMR307W, strain GAS1, hits give low values 1.09 and 0.988 | S. cerevisiae deletion strains, locus YNL067W, strain RPL9B, hits give low values 1 | S. cerevisiae deletion strains, locus YNL071W, strain lat1, hits give low values 1 | S. cerevisiae deletion strains, locus YNL128W, strain TEP1, hits give low values 1 | S. cerevisiae deletion strains, locus YNL153C, strain GIM3, hits give low values 1.01 | S. cerevisiae deletion strains, locus YNL175C, strain NOP13, hits give low values 1 | S. cerevisiae deletion strains, locus YNL183C, strain NPR1, hits give low values 0.942 | S. cerevisiae deletion strains, locus YNL197C, strain WHI3, hits give low values 1 | S. cerevisiae deletion strains, locus YNL209W, strain ssb2, hits give low values 1.03 | S. cerevisiae deletion strains, locus YNL224C, strain SQS1, hits give low values 1.05 | S. cerevisiae deletion strains, locus YNL233W, strain BNI4, hits give low values 1.01 | S. cerevisiae deletion strains, locus YNL248C, strain rpa49, hits give low values 0.988 | S. cerevisiae deletion strains, locus YNL250W, strain rad50, hits give low values 0.987 | S. cerevisiae deletion strains, locus YNL271C, strain bni1, hits give low values 0.993 | S. cerevisiae deletion strains, locus YNL298W, strain CLA4, hits give low values 1 | S. cerevisiae deletion strains, locus YNL307C, strain MCK1, hits give low values 0.982 | S. cerevisiae deletion strains, locus YNL322C, strain KRE1 (second series), hits give low values 0.997 | S. cerevisiae deletion strains, locus YNL322C, strain KRE1, hits give low values 1 and 0.979 | S. cerevisiae deletion strains, locus YNR049C, strain mso1, hits give low values 1.03 | S. cerevisiae deletion strains, locus YNR052C, strain pop2, hits give low values 0.978 | S. cerevisiae deletion strains, locus YOL006C, strain TOP1, hits give low values 0.946 | S. cerevisiae deletion strains, locus YOL012C, strain htz1 0.613 | S. cerevisiae deletion strains, locus YOL147C, strain pex11, hits give low values 0.994 | S. cerevisiae deletion strains, locus YOR001W, strain rrp6, hits give low values 1 | S. cerevisiae deletion strains, locus YOR061W, strain CKA2, hits give low values 1.01 | S. cerevisiae deletion strains, locus YOR069W, strain VPS5, hits give low values 1 | S. cerevisiae deletion strains, locus YOR070C, strain gyp1, hits give low values 1 | S. cerevisiae deletion strains, locus YOR080W, strain dia2, hits give low values 0.995 | S. cerevisiae deletion strains, locus YOR083W, strain WHI5 (second series), hits give low values 1.07 | S. cerevisiae deletion strains, locus YOR083W, strain WHI5, hits give low values 0.995 | S. cerevisiae deletion strains, locus YOR106W, strain vam3, hits give low values 0.997 | S. cerevisiae deletion strains, locus YOR136W, strain idh2, hits give low values 0.999 | S. cerevisiae deletion strains, locus YOR144C, strain elg1, hits give low values 0.992 | S. cerevisiae deletion strains, locus YOR184W, strain ser1, hits give low values 1.02 | S. cerevisiae deletion strains, locus YOR231W, strain MKK1, hits give low values 0.975 | S. cerevisiae deletion strains, locus YOR265W, strain rbl2, hits give low values 1.01 | S. cerevisiae deletion strains, locus YOR270C, strain vph1, hits give low values 0.932 | S. cerevisiae deletion strains, locus YOR290C, strain snf2, hits give low values 1 | S. cerevisiae deletion strains, locus YOR316C, strain cot1, hits give low values 0.993 | S. cerevisiae deletion strains, locus YPL051W, strain arl3, hits give low values 0.992 | S. cerevisiae deletion strains, locus YPL055C, strain LGE1, hits give low values 0.99 and 0.992 | S. cerevisiae deletion strains, locus YPL078C, strain atp4, hits give low values 1.01 | S. cerevisiae deletion strains, locus YPL106C, strain sse1, hits give low values 0.996 | S. cerevisiae deletion strains, locus YPL240C, strain hsp82, hits give low values 1 | S. cerevisiae deletion strains, locus YPL241C, strain CIN2, hits give low values 1.01 | S. cerevisiae deletion strains, locus YPL256C, strain CLN2, hits give low values 0.972 | S. cerevisiae deletion strains, locus YPR119W, strain clb2, hits give low values 0.99 | S. cerevisiae deletion strains, locus YPR141C, strain kar3, hits give low values 0.993 | S. cerevisiae deletion strains, locus YPR163C, strain tif3, hits give low values 0.982 | S. cerevisiae deletion strains, locus YPR167C, strain met16, hits give low values 0.989 | S. cerevisiae deletion strains, strain wtn01, hits give low values 0.988 | S. cerevisiae strains, strain wild type, hits give low values 1.01
